Holding throughout (test): NCI-60 one-dose screen, 48 h (100 = growth as untreated, 0 = no growth, -100 = all killed)
The subject of one assay is SR leukemia. The conditions noted are these: 10 µM unless noted.
Another assay deals with RPMI-8226 leukemia. The conditions noted are these: 10 µM unless noted.
In a further assay the test system is OVCAR-8 ovarian. The conditions noted are these: 10 µM unless noted.
The next assay relates to OVCAR-5 ovarian. The conditions noted are these: 10 µM unless noted.
The next assay concerns OVCAR-4 ovarian. The conditions noted are these: 10 µM unless noted.
The subject of the next assay is SK-OV-3 ovarian. The conditions noted are these: 10 µM unless noted.
For another assay, the system named is IGROV1 ovarian. The conditions noted are these: 10 µM unless noted.
The test system of the next assay is OVCAR-3 ovarian. The conditions noted are these: 10 µM unless noted.
A further assay concerns HS 578T breast. The conditions noted are these: 10 µM.
Another assay relates to NCI/ADR-RES ovarian. The conditions noted are these: 10 µM unless noted.
In another assay the test system is T-47D breast. The conditions noted are these: 10 µM unless noted.
In the next assay the test system is BT-549 breast. The conditions noted are these: 10 µM unless noted.
In another assay the test system is MDA-MB-435 melanoma. The conditions noted are these: 10 µM unless noted.
Another assay relates to SW-620 colon. The conditions noted are these: 10 µM unless noted.
The subject of a further assay is MCF7 breast. The conditions noted are these: 10 µM unless noted.
The next assay deals with HCT-116 colon. The conditions noted are these: 10 µM unless noted.
For a further assay, the system named is HCC-2998 colon. The conditions noted are these: 10 µM.
A further assay has as its system KM12 colon. The conditions noted are these: 10 µM unless noted.

SMILES strings stand for the structures. About 83,000 compounds went through this panel and 20% of them were active in at least one assay; those are over-represented in the sample as a whole.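 Growth was measured after 48 h exposure to one concentration of compound in 96-well plates. Values under 10 count as active.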 Unmarked numbers belong to inactive results. The source made the active and inactive calls.

Here are results for 9 compounds from PubChem BioAssay (NCI).

`CNC(=O)c1cc(Oc2cccc3nc(Nc4ccc(Cl)c(F)c4)ccc23)ccn1`: the growth in the assay on SR leukemia was 62.2%; with RPMI-8226 leukemia it was 99.5%; in the assay on OVCAR-8 ovarian, 48.9%; with OVCAR-5 ovarian, 79.7%; in the assay on OVCAR-4 ovarian, 8.11% (active); with SK-OV-3 ovarian, 41.4%. For the same compound, the growth is 79.3% with IGROV1 ovarian; 52.2% in the assay with OVCAR-3 ovarian; 37.5% in the assay on HS 578T breast; 49.5% in the assay with NCI/ADR-RES ovarian; 51.3% with T-47D breast; 63.8% in the assay with BT-549 breast. For the same compound, the growth is 86.4% in the assay on MDA-MB-435 melanoma; 82% in the assay on SW-620 colon; 76.2% in the assay on MCF7 breast; 45.4% with HCT-116 colon; 82.5% in the assay on HCC-2998 colon; 84.4% in the assay with KM12 colon.
With `Cc1cc(N2CCOCC2)nc(N(CCNc2ccnc3cc(Cl)ccc23)Cc2cccs2)n1`, the growth in the assay on SR leukemia is -13% (active); in the assay with RPMI-8226 leukemia it was -11.9% (active); with OVCAR-8 ovarian, 8.53% (active); with OVCAR-5 ovarian, 83.2%; in the assay on OVCAR-4 ovarian, 14.2%; with SK-OV-3 ovarian it was 61.5%. For the same compound, the growth is 35.1% with IGROV1 ovarian; -73.9% (active) with OVCAR-3 ovarian; 5.37% (active) with HS 578T breast; 34.1% with NCI/ADR-RES ovarian; -29.6% (active) in the assay with T-47D breast; -16.3% (active) in the assay on BT-549 breast. Besides, the growth is -1.4% (active) with MDA-MB-435 melanoma; 19.5% with SW-620 colon; 18.2% in the assay with MCF7 breast; -25.1% (active) with HCT-116 colon; -12.7% (active) with HCC-2998 colon; 26.4% in the assay on KM12 colon.
For `O=c1[nH]c(N2CCOCC2)nc2scc(-c3ccccc3)c12`, the growth is 102% with SR leukemia; 97.7% with RPMI-8226 leukemia; 96.2% in the assay with OVCAR-8 ovarian; 104% in the assay with OVCAR-5 ovarian; 101% in the assay on OVCAR-4 ovarian; 88% in the assay with SK-OV-3 ovarian. The growth is 101% in the assay on IGROV1 ovarian; 110% in the assay on OVCAR-3 ovarian; 102% in the assay on HS 578T breast; 98.1% with NCI/ADR-RES ovarian; 80.7% with T-47D breast; 92.4% in the assay on BT-549 breast. For the same compound, the growth was 91.7% in the assay on MDA-MB-435 melanoma; 110% with SW-620 colon; 92.2% with MCF7 breast; 98.3% with HCT-116 colon; 106% with HCC-2998 colon; 97.6% in the assay with KM12 colon.
As for `O=C1CC(c2ccc3c(c2)OCO3)c2ncn(-c3ccc(Cl)cc3)c2N1` (configuration not stated), the growth with SR leukemia is 24.4%; in the assay with RPMI-8226 leukemia, 38.7%; in the assay on OVCAR-8 ovarian, 29.7%; in the assay on OVCAR-5 ovarian, 71.2%; in the assay on OVCAR-4 ovarian it was 59.3%; with SK-OV-3 ovarian it was 37.4%. Moreover, the growth in the assay with IGROV1 ovarian was 60.5%; in the assay on OVCAR-3 ovarian, 7.91% (active); in the assay with HS 578T breast, 47.5%; in the assay on NCI/ADR-RES ovarian, 14%; with T-47D breast, 41.3%; in the assay with BT-549 breast it was 57.5%. The growth was -42.8% (active) with MDA-MB-435 melanoma; 24.3% with SW-620 colon; 45.5% in the assay on MCF7 breast; 11.4% in the assay on HCT-116 colon; 68.1% in the assay with HCC-2998 colon; 32.7% in the assay on KM12 colon.
For `COc1ccc(Cc2cc(-c3ccccc3C)n[nH]c2=O)cc1`, the growth with SR leukemia is 103%; with RPMI-8226 leukemia, 39.9%; in the assay on OVCAR-8 ovarian it was 99.9%; in the assay with OVCAR-5 ovarian, 101%; with OVCAR-4 ovarian, 92.5%; in the assay with SK-OV-3 ovarian, 102%. Besides, the growth was 53.7% in the assay on IGROV1 ovarian; 96.4% in the assay with OVCAR-3 ovarian; 90.9% with HS 578T breast; 105% in the assay on NCI/ADR-RES ovarian; 94.4% in the assay on T-47D breast; 132% in the assay on BT-549 breast. Besides, the growth with MDA-MB-435 melanoma is 117%; with SW-620 colon it was 103%; in the assay with MCF7 breast, 95.4%; in the assay with HCT-116 colon, 98%; in the assay on HCC-2998 colon it was 110%; with KM12 colon, 97.9%.
Regarding `Cc1nn(-c2nc3ccccc3[nH]2)c2c1C(c1ccc(OCc3ccc(F)cc3)cc1)CC(=O)N2` (configuration not stated), the growth with SR leukemia is 67.5%; in the assay with RPMI-8226 leukemia, 76.3%; in the assay with OVCAR-8 ovarian it was 54%; in the assay with OVCAR-5 ovarian, 98.5%; in the assay on OVCAR-4 ovarian it was 98.4%; in the assay with SK-OV-3 ovarian, 49.1%. Moreover, the growth is 54.6% in the assay on IGROV1 ovarian; 51% in the assay with OVCAR-3 ovarian; 39% in the assay on HS 578T breast; 65.9% with NCI/ADR-RES ovarian; 71.3% in the assay with T-47D breast; 58.4% in the assay on BT-549 breast. Further, the growth was 44.7% in the assay with MDA-MB-435 melanoma; 80.2% in the assay with SW-620 colon; 81.4% with MCF7 breast; 73.4% with HCT-116 colon; 99.3% with HCC-2998 colon; 41.5% with KM12 colon.
In the case of `Cc1cc(C)n(CC(=O)Nc2ccc(-c3nc4ccccc4s3)cc2)n1`, the growth was 99.4% in the assay on SR leukemia; 97.2% in the assay with RPMI-8226 leukemia; 99.7% in the assay on OVCAR-8 ovarian; 105% in the assay with OVCAR-5 ovarian; 97.8% in the assay with OVCAR-4 ovarian; 114% in the assay with SK-OV-3 ovarian. Also, the growth in the assay with IGROV1 ovarian was 97.4%; with OVCAR-3 ovarian, 101%; in the assay with HS 578T breast, 113%; in the assay on NCI/ADR-RES ovarian, 103%; with T-47D breast, 93.3%; with BT-549 breast it was 115%. Moreover, the growth with MDA-MB-435 melanoma is 107%; with SW-620 colon, 113%; in the assay on MCF7 breast it was 26.6%; in the assay with HCT-116 colon, 107%; in the assay with HCC-2998 colon, 92.9%; with KM12 colon, 100%.
Turning to `CC1(/C=N/NC(N)=S)NC(=O)NC1=O` (configuration not stated), the growth with SR leukemia is 94.8%; in the assay on RPMI-8226 leukemia, 104%; with OVCAR-8 ovarian, 97.7%; in the assay on OVCAR-5 ovarian, 102%; in the assay with OVCAR-4 ovarian, 109%; in the assay with SK-OV-3 ovarian it was 86.9%. The growth is 111% in the assay on IGROV1 ovarian; 109% in the assay with OVCAR-3 ovarian; 97% in the assay with HS 578T breast; 111% with NCI/ADR-RES ovarian; 79.5% in the assay with T-47D breast; 105% with BT-549 breast. Moreover, the growth in the assay on MDA-MB-435 melanoma was 107%; with SW-620 colon it was 106%; with MCF7 breast, 94.8%; in the assay on HCT-116 colon, 98.4%; in the assay on HCC-2998 colon, 118%; in the assay with KM12 colon it was 104%.
On to `COc1cnc2c(c1)C(=O)c1c-2n(CCCNC2=NCCS2)c(=O)c2cc(Cl)ccc12`, for which the growth in the assay on SR leukemia is 2.52% (active); with RPMI-8226 leukemia, -31.2% (active); in the assay with OVCAR-8 ovarian, -25.1% (active); in the assay on OVCAR-5 ovarian, 4.29% (active); with OVCAR-4 ovarian, 49.5%; with SK-OV-3 ovarian, 20.9%. Also, the growth in the assay with IGROV1 ovarian was -57% (active); with OVCAR-3 ovarian, -67.9% (active); with HS 578T breast, 85.8%; with NCI/ADR-RES ovarian it was -14.5% (active); with T-47D breast, 32.9%; in the assay with BT-549 breast, 41.6%. The growth is 7.73% (active) in the assay on MDA-MB-435 melanoma; -79.3% (active) in the assay with SW-620 colon; -74.9% (active) in the assay on MCF7 breast; -87.8% (active) with HCT-116 colon; -35.6% (active) in the assay with HCC-2998 colon; -63.2% (active) with KM12 colon.
